Results as given in PubChem BioAssay (Tox21).
The source made the active and inactive calls. Unless noted, calls follow the shape of the dose curve; as a rule, active = well fitted curve in the direction sought with a large enough effect in the repeat runs; inconclusive = weak or mixed curves; inactive = no such curve, though single readings can be large; an effect the other way counts as inactive or inconclusive.

What was measured:
[1] = target: Acetylcholinesterase (Homo sapiens) (UniProt P22303); assay: Acetylcholinesterase (AChE) small molecule antagonists: fluorescence cell-based qHTS assay (AID 1347398; calls by dose curve; also: potency is read from the fitted curve at half-maximal effect; nearly all actives have a fitted effect of over 50% in size); details: Potency: AChE activity; outcome: AChE activity
Sequence of Acetylcholinesterase (Homo sapiens) (P22303 whole entry, looked up): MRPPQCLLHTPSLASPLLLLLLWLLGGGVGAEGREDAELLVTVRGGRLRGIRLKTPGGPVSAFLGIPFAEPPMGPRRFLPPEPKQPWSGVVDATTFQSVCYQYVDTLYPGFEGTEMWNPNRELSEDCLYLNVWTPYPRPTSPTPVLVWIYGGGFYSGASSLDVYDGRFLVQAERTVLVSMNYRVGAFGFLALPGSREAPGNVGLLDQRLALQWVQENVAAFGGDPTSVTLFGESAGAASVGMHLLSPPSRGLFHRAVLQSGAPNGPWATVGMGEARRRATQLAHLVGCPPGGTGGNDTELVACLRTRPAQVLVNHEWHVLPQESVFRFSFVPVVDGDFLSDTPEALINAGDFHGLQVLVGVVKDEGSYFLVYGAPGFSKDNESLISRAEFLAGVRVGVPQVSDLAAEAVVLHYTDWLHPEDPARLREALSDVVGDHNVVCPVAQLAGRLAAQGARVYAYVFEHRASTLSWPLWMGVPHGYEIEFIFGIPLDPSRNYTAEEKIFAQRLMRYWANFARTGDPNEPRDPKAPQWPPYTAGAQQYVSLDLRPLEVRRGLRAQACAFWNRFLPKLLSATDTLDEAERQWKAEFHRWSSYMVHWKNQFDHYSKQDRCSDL
Summary of the method: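 Cellular AChE activity read as thiocholine from acetylthiocholine hydrolysis, detected by Thiolite Green fluorescence at 490/520 nm after 40 min at room temperature. Compounds were pre-incubated 30 min at 37 C on adherent SH-SY5Y cells.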

[2] = target: Acetylcholinesterase (Homo sapiens) (UniProt P22303); assay: Acetylcholinesterase (AChE) small molecule antagonists: enzyme-based qHTS assay with human liver microsomes (AID 1347399; calls by dose curve; also: nearly all actives have a fitted effect of over 60% in size); details: Potency: qHTS inhibition; outcome: qHTS inhibition
Summary of the method: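 Recombinant human AChE (50 mU/mL in the enzyme mix) and human liver microsomes (0.25 mg/mL final) were preincubated with compound and NADPH (0.25 mg/mL final) for 30 min at 37 C. Acetylthiocholine/DTNB was then added; thiocholine was read colorimetrically after 10 min at room temperature.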

[3] = qHTS assay for small molecules that induce genotoxicity in human embryonic kidney cells expressing luciferase-tagged ATAD5 (AID 651632); also: nearly all actives have a fitted effect of over 15% in size
Summary of the method: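 Test compounds were delivered by pin tool onto HEK293T reporter cells (2,000/well) expressing ATAD5 fused to luciferase. After 16 hr at 37C, 5% CO2, Amplite was added for 30 min at room temperature and luminescence was measured.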

[4] = qHTS assay for small molecules that induce genotoxicity in human embryonic kidney cells expressing luciferase-tagged ATAD5 - cell viability (AID 651634; calls by dose curve; also: nearly all actives have a fitted effect of over 25% in size)
Summary of the method: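 Quantitative high-throughput format. HEK293T cells expressing ATAD5 fused to luciferase were plated at 2,000 cells/well and treated 15.5 hr with compound versus DMSO. Viability was determined by fluorescent live-cell protease substrate, 30 min at 37C.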

[5] = qHTS assay to test for compound auto fluorescence at 590 nm (red) in HepG2 cells (AID 720674)
Summary of the method: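 Red autofluorescence (Ex/Em 540/590 nm, Rose Bengal sodium equivalents) was measured in HepG2 cells, 2,000 per well in MEM plus 10% FBS, plated overnight at 37 C. Readings were taken 1 hr after adding 23 nL compound or DMSO, at 37 C and 5% CO2.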

[6] = qHTS assay to test for compound auto fluorescence at 535 nm (green) in HepG2 cells (AID 720675)
[7] = qHTS assay to test for compound auto fluorescence at 460 nm (blue) in HEK293 cells (AID 720678)
Summary of the method: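 Cells were seeded and left to adhere for 4-5 hr at 37C. Compounds were then pin-transferred. After an overnight incubation at 37C under 5% CO2, intrinsic fluorescence at 405/460 nm was measured and referenced to triamterene.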

[8] = qHTS assay to test for compound auto fluorescence at 590 nm (red) in HEK293 cells (AID 720679)
Summary of the method: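 Each well held 2,000 HEK293 cells in medium containing 10% dialyzed FBS. Following 4-5 hr attachment at 37C, 23 nL test compound or DMSO was added; plates sat overnight, and red fluorescence (540/590nm) was recorded.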

[9] = qHTS assay to test for compound auto fluorescence at 535 nm (green) in HEK293 cells (AID 720680)
[10] = qHTS assay to test for compound auto fluorescence at 460 nm (blue) in HEK293 cell free culture (AID 720681)
Summary of the method: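 Blue fluorescence (Ex 405/Em 460 nm, triamterene-equivalent) was read immediately after pin transfer of compound or DMSO into medium (DMEM, 10% FBS) without cells.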

[11] = qHTS assay to test for compound auto fluorescence at 535 nm (green) in HEK293 cell free culture (AID 720682)
Summary of the method: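 Fluorescein serves as the green reference fluorophore; each compound's intrinsic emission at 535 nm (excitation 485 nm) is reported as an equivalent amount of that dye, measured in serum-containing DMEM without cells.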

[12] = qHTS assay to test for compound auto fluorescence at 590 nm (red) in HEK293 cell free culture (AID 720683)
Summary of the method: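 Red-channel autofluorescence of compounds in culture medium (DMEM, 10% FBS), no cells, measured at 540/590 nm. Rose Bengal sodium is the reference fluorophore for equivalence.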

[13] = qHTS assay to test for compound auto fluorescence at 590 nm (red) in HepG2 cell free culture (AID 720684)
Summary of the method: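 Cell-free; medium MEM + 10% FBS; compound or DMSO added by pintool; read Ex 540/Em 590 nm; Rose Bengal sodium as red reference fluorophore.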

[14] = qHTS assay to test for compound auto fluorescence at 460 nm (blue) in HepG2 cell free culture (AID 720685)
Summary of the method: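 Cell-free plates of MEM plus 10% FBS received 23 nL compound or DMSO vehicle; blue-channel (405/460 nm) intensity scored against triamterene as reference fluorophore.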

[15] = qHTS assay to test for compound auto fluorescence at 535 nm (green) in HepG2 cell free culture (AID 720686)
[16] = qHTS assay to test for compound auto fluorescence at 460 nm (blue) in HepG2 cells (AID 720687)
Summary of the method: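 Blue-channel autofluorescence (Ex/Em 405/460 nm, triamterene-equivalent) was measured after 1 hr compound exposure at 37 C, 5% CO2. Cells were HepG2, plated overnight at 37 C in MEM plus 10% FBS.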

[17] = target: Glucocorticoid receptor (Homo sapiens) (UniProt P04150); assay: qHTS assay to identify small molecule agonists of the glucocorticoid receptor (GR) signaling pathway (AID 720691; active = well fitted activation curve with a large enough effect in the signal ratio in the repeat runs, not every such curve was filed as active; inconclusive = weak or mixed curves, or effect the other way; inactive = no such curve, though single readings can be large or run the other way; the % refers to the signal ratio)
Sequence of Glucocorticoid receptor (Homo sapiens) (P04150 whole entry, looked up): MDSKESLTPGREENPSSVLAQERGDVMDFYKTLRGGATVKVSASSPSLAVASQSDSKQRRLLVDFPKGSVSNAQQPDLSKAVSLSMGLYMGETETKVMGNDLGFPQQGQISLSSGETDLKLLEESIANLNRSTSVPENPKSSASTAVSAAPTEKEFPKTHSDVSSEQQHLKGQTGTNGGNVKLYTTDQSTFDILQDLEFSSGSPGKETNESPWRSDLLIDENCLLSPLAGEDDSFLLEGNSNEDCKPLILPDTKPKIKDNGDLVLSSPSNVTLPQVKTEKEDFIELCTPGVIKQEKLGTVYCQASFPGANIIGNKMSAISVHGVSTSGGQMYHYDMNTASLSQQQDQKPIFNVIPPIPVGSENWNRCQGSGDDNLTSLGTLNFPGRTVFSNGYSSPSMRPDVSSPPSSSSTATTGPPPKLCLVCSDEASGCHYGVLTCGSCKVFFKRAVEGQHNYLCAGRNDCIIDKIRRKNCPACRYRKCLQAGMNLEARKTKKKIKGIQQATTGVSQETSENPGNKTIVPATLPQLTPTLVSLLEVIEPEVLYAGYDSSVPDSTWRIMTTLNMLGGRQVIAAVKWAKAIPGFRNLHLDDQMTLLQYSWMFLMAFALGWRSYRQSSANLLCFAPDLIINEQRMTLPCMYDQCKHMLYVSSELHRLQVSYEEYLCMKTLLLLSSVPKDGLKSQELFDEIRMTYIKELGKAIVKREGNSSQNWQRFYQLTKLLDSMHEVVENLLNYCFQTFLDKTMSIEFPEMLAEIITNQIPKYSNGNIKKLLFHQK
Summary of the method: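 A HeLa cervical cancer line expressing GR and a glucocorticoid response element-driven beta-lactamase gene is treated with compounds for 18 h; LiveBLAzer B/G FRET substrate is then applied and fluorescence read.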

[18] = target: Glucocorticoid receptor (Homo sapiens) (UniProt P04150); assay: qHTS assay to identify small molecule antagonists of the glucocorticoid receptor (GR) signaling pathway (AID 720692; active = well fitted inhibition curve with a large enough effect in the signal ratio in the repeat runs, not every such curve was filed as active; inconclusive = weak or mixed curves, or effect the other way; inactive = no such curve, though single readings can be large or run the other way; the % refers to the signal ratio; also: potency is read from the fitted curve at half-maximal effect)
Summary of the method: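 GRE-bla HeLa line, dex-stimulated (5 nM final). Compound exposure 18 h, 37 C. Beta-lactamase FRET read after 2 h RT substrate.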

[19] = qHTS assay for identifying genotoxic compounds that show differential cytotoxicity against isogenic chicken DT40 cell lines with known DNA damage response pathways - wild type cell line (AID 743012); also: potency is read from the fitted curve at half-maximal effect; nearly all actives have a fitted effect of over 60% in size
Summary of the method: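 300 wt DT40 cells/well; cpd (DMSO) pintool-transferred after ~0.5 h at 37 C/5% CO2; 40 h incubation; CellTiter-Glo added, 30 min RT; luminescence read.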

[20] = qHTS assay for identifying genotoxic compounds that show differential cytotoxicity against isogenic chicken DT40 cell lines with known DNA damage response pathways - Rev3 mutant cell line (AID 743014); also: potency is read from the fitted curve at half-maximal effect; nearly all actives have a fitted effect of over 55% in size
[21] = qHTS assay for identifying genotoxic compounds that show differential cytotoxicity against isogenic chicken DT40 cell lines with known DNA damage response pathways - Rad54/Ku70 mutant cell line (AID 743015); also: potency is read from the fitted curve at half-maximal effect; nearly all actives have a fitted effect of over 60% in size
[22] = qHTS assay to identify small molecule antagonists of the androgen receptor (AR) signaling pathway - cell viability counter screen (AID 743033; also: nearly all actives have a fitted effect of over 45% in size)
[23] = qHTS assay to identify small molecule antagonists of the androgen receptor (AR) signaling pathway using the MDA cell line - cell viability counter screen (AID 743041; also: nearly all actives have a fitted effect of over 45% in size)
Summary of the method: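 Viability read by CellTiter-Fluor fluorescence in the same wells as the antagonist screen, added after 15.5 h of a 16 h, 37C exposure. Human breast carcinoma MDA-kb2 AR-luc cells, compounds co-dosed with agonist R1881.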

[24] = qHTS assay to identify small molecule antagonists of the thyroid receptor (TR) signaling pathway - cell viability counter screen (AID 743064); also: nearly all actives have a fitted effect of over 50% in size
Summary of the method: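 Fluorescence from CellTiter-Fluor, added after 23.5 h exposure at 37 °C, reported viability of GH3.TRE-Luc cells co-treated with compound and 1 nM T3. Measured in the same wells as the luciferase TR readout.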

[25] = system: thyroid hormone receptor (rat, GH3 cells); assay: qHTS assay to identify small molecule agonists of the thyroid receptor (TR) signaling pathway (AID 743066; calls by dose curve)
[26] = qHTS assay to identify small molecule antagonists of the estrogen receptor alpha (ER-alpha) signaling pathway - cell viability counter screen (AID 743074; calls by dose curve;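 also: HEK293 cells carrying ER-alpha-UAS-bla reporter stimulated with 17beta-estradiol; nearly all actives have a fitted effect of over 45% in size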)
[27] = target: Estrogen receptor (Homo sapiens) (UniProt P03372); assay: qHTS assay to identify small molecule agonists of the estrogen receptor alpha (ER-alpha) signaling pathway (AID 743075; calls by dose curve;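 also: HEK293 GripTite cells with ER-alpha and UAS-driven beta-lactamase reporter; potency is read from the fitted curve at half-maximal effect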)
Sequence of Estrogen receptor (Homo sapiens) (P03372 whole entry, looked up): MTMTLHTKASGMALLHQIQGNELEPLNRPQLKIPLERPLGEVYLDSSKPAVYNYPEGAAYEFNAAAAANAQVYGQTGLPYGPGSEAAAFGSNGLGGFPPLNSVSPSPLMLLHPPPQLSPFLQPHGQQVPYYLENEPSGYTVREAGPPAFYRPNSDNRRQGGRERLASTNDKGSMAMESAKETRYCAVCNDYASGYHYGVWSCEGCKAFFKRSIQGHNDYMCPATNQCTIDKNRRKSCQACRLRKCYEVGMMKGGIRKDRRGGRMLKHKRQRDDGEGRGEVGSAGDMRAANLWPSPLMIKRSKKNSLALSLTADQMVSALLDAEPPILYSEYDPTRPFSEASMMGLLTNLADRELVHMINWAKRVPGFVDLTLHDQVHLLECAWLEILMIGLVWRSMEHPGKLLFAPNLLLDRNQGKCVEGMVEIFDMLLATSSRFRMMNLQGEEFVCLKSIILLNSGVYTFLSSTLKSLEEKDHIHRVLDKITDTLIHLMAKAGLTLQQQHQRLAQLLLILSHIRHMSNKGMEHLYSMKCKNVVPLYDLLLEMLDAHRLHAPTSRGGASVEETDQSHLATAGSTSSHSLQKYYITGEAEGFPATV

[28] = target: Estrogen receptor (Homo sapiens) (UniProt P03372); assay: qHTS assay to identify small molecule agonists of the estrogen receptor alpha (ER-alpha) signaling pathway using the BG1 cell line (AID 743079); also: potency is read from the fitted curve at half-maximal effect; nearly all actives have a fitted effect of over 20% in size
[29] = qHTS assay to identify small molecule antagonists of the estrogen receptor alpha (ER-alpha) signaling pathway using the BG1 cell line - cell viability counter screen (AID 743081);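 also: compound given together with 17beta-estradiol as the ER stimulus; series mostly up to about 70 µM; nearly all actives have a fitted effect of over 45% in size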
[30] = target: Aromatase (Homo sapiens) (UniProt P11511); assay: qHTS assay to identify aromatase inhibitors (AID 743083); also: series mostly up to about 70 µM; nearly all actives have a fitted effect of over 55% in size
Sequence of Aromatase (Homo sapiens) (P11511 whole entry, looked up): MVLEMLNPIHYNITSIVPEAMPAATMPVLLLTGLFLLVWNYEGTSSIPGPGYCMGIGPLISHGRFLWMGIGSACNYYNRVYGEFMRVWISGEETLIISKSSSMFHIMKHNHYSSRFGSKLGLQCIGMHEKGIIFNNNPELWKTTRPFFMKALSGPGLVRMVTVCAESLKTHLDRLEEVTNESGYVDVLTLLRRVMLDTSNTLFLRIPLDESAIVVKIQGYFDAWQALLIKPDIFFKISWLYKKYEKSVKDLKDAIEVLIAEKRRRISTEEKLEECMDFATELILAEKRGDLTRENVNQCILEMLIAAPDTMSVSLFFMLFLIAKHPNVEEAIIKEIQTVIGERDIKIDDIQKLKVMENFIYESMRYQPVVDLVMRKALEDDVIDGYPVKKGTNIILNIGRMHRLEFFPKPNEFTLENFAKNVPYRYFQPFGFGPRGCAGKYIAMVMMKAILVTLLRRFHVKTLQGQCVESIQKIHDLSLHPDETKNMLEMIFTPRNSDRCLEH

[31] = qHTS assay to identify aromatase inhibitors - cell viability counter screen (AID 743084);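 also: cells stimulated with testosterone during compound exposure; nearly all actives have a fitted effect of over 55% in size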
[32] = qHTS assay to identify small molecule that activate the aryl hydrocarbon receptor (AhR) signaling pathway - cell viability counter screen (AID 743086)
Summary of the method: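 Cytotoxicity counter screen: CellTiter-Fluor signal (30 min, 37 C) in 4000 HepG2 cells/well carrying the DRE-luciferase reporter, following 24 h compound exposure at 37 C.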

[33] = target: Peroxisome proliferator-activated receptor gamma (Homo sapiens) (UniProt P37231); assay: qHTS assay to identify small molecule agonists of the peroxisome proliferator-activated receptor gamma (PPARg) signaling pathway (AID 743094; active = well fitted activation curve with a large enough effect in the signal ratio in the repeat runs, not every such curve was filed as active; inconclusive = weak or mixed curves, or effect the other way; inactive = no such curve, though single readings can be large or run the other way; the % refers to the signal ratio)
Sequence of Peroxisome proliferator-activated receptor gamma (Homo sapiens) (P37231 whole entry, looked up): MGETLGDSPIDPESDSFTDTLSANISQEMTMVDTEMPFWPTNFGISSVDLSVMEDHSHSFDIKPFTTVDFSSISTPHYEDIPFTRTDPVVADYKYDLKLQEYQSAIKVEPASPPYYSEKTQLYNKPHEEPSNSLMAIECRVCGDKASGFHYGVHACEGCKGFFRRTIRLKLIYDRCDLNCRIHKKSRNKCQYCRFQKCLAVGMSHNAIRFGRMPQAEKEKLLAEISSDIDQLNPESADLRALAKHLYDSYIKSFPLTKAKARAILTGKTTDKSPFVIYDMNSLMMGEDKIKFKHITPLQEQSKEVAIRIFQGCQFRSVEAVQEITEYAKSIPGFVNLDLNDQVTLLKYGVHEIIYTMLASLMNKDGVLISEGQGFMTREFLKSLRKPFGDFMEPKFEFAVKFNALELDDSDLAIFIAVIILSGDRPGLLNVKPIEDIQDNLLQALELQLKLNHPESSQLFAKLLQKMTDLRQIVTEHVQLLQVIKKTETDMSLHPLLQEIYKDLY
Summary of the method: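 Cell-based bla reporter, HEK293H background, PPARg-driven UAS. Pre-incubation 5 h, 37C, 5% CO2. Compound 17 h, 37C. Substrate 1 h RT; fluorescence.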

Measured: Potency

CCOc1ccc(Cc2nccc3cc(OCC)c(OCC)cc23)cc1OCC
inactive: [2]
active: [1] 15.5 µM

C[C@]12CC[C@H]3[C@@H](CCC4=CC(=O)CC[C@@]43C)[C@@H]1CC[C@@H]2OC(=O)CCc1ccccc1
active: [18] 6.16 µM | [19] 5.45 µM | [20] 8.63 µM | [21] 8.63 µM | [27] 3.89 µM [inconclusive] | [28] 0.0306 µM
not listed: [1] | [2]
inactive: all other assays above

COc1cc2c(N3CCN(C(=O)Nc4ccc(OC(C)C)cc4)CC3)ncnc2cc1OCCCN1CCCCC1
inactive: [2]
